The structures appear in SMILES notation.

The record followed here is PubChem BioAssay.

One assay deals with Inhibin beta A chain (activin A). Description: small molecules binding activin A – biochemical, small-molecule microarray, 635 nm fluorescence scan, primary screen (AID 1107).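 Note: mouse activin A protein probed at 4.33 µg/mL on printed slides; score merges bound-protein fluorescence near 667 nm with spot signal-to-noise.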 Particulars: INHBA, higher = more signal.
In turn, `O=c1cccc(-c2ccco2)o1` displayed a composite z-score of 1.24. The same measure, in the same setting: with `CN(C)C(=O)[C@@]1(Cc2ccccc2N=[N+]=[N-])N=C(c2ccc(OCCCO)cc2)O[C@H]1c1ccccc1` the figure was 0.787; with `CC(C)[C@H]1NC(=O)[C@@]23C(=O)N[C@@H](Cc4ccccc4)C2[C@H](C)[C@@]2(C)O[C@H]2C3/C=C/CCC/C=C/CNC(=O)[C@H](Cc2ccccc2)NC1=O` (stereo partly drawn), 0.943; with `C=CCC(OC(C)=O)[C@@H]1[C@@H](N(Cc2cc3ccccc3o2)C(=O)c2ccc(-c3ccccc3)cc2)c2cc(OCCCO)ccc2N1C(=O)Cc1ccc(OC)cc1` (stereo partly drawn), 0.774. Still for that read-out and setting: the result for `[N-]=[N+]=NCc1ccccc1[C@H]1OC(c2ccc(OCCCO)cc2)=N[C@@]1(CCS(=O)(=O)c1ccccc1)C(=O)NCc1ccccc1` reads 0.447; that for `CC(=O)n1cc(C(O)C2C=CC3C(=O)N(c4ccccc4)C(=O)C3N2Nc2ccc(C(C)C)cc2)c2ccccc21` (stereo not drawn), 1.02. On the same count and under the same terms, with `C=C(COC)C(=O)CC[C@H](OC(C)=O)c1ccc(OCCO)cc1` the figure was 0.136; with `Cc1ccccc1C(O)C1C=CC2C(=O)NC(=O)C2N1Nc1ccc(Cl)cc1Cl` (stereo not drawn), 1.18.

The subject of another assay is Human papillomavirus type 1a protein E7 (residues 44-93). Description: small molecules binding HPV E7 44-93 – biochemical, small-molecule microarray, residues 44-93, 635 nm fluorescence, primary screen (AID 1108).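 Note: E7 fragment applied at 1 µg/mL in TBST for 1 h at 4 C; score combines spot fluorescence with its signal to noise ratio.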 Particulars: fluorescence 635 nm, higher = more signal.
In turn, `CCOC(=O)C1=CCC(c2ccco2)N(S(=O)(=O)c2ccc(C)cc2)C1` (stereo not drawn) returned a composite z-score of 1.36.

The molecule `COCCOC(=O)N1C(=O)[C@@]2(c3cc(C#CCC(C(=O)OC)C(=O)OC)ccc31)[C@H](C(=O)NC[C@H](O)c1ccccc1)[C@H]1C(=O)O[C@H](c3ccccc3)[C@H](c3ccccc3)N1[C@@H]2c1ccc(OCCO)cc1` came in with a composite z-score of 1.36. The molecule `CCCNC(=O)[C@@]1(Sc2ccc(C)cc2)CC(=O)N(C(C)C)[C@@H]1c1ccc(CO)cc1I` had a composite z-score of -0.593.

`COC(=O)[C@@]1(Cc2ccc(F)cc2)[C@H]2c3cc(C(=O)N4CCCC4)n(C)c3C[C@H]2CN1C(=O)c1ccccc1` came in with a composite z-score of -0.919. Same read-out and setting: with `O=C1O[C@H](c2ccccc2)[C@H](c2ccccc2)N2[C@H]1[C@@H](C(=O)N1CCCCCCC1)[C@]1(C(=O)Nc3ccc(C#CC4(O)CCCCCC4)cc31)[C@H]2c1ccc(O)cc1` the figure was 1.4; with `O=C1O[C@H](c2ccccc2)[C@H](c2ccccc2)N2[C@H]1[C@@H](C(=O)O)[C@]1(C(=O)Nc3ccc(C#CC4(O)CCCCCC4)cc31)[C@H]2c1ccc(O)cc1`, 0.628; with `COCCOC(=O)N1C(=O)[C@@]2(c3ccccc31)[C@H](c1ccccc1OCCO)N1[C@H](c3ccccc3)[C@H](c3ccccc3)OC(=O)[C@H]1[C@@H]2C(N)=O`, 1.19. Still for that read-out and setting: the result for `NC(=O)[C@@H]1[C@H]2C(=O)O[C@H](c3ccccc3)[C@H](c3ccccc3)N2[C@H](c2ccc(OCCO)cc2)[C@@]12C(=O)Nc1ccc(C#CCCO)cc12` reads -1.04. `Cc1cccc([C@H]2C[C@H]3C(Br)=C[C@@H]2C(=O)[C@]32CO2)c1` came in with a composite z-score of -0.97. On the same count and under the same terms, with `COc1ccc(C#Cc2ccc3c(c2)[C@]2(C(=O)N3)[C@H](C(=O)Nc3nc4ccccc4s3)[C@H]3C(=O)O[C@H](c4ccccc4)[C@H](c4ccccc4)N3[C@@H]2c2ccccc2OCCO)cc1` the figure was 1.18. With `C=CCNC(=O)[C@@H]1[C@H]2C(=O)O[C@H](c3ccccc3)[C@H](c3ccccc3)N2[C@H](c2ccc(OCCO)cc2)[C@@]12C(=O)N(C(=O)OCCOC)c1ccc(C#CCCO)cc12`, the composite z-score was determined as 1.33. As for `COCC(=C=CC[C@@H](O)c1cccc(OCCO)c1)CCO`, the composite z-score stood at 0.328.

`COCCOC(=O)N1C(=O)[C@@]2(c3cc(C#CC4(O)CCCCCC4)ccc31)[C@H](C(=O)N1CCN(c3ncccn3)CC1)[C@H]1C(=O)O[C@H](c3ccccc3)[C@H](c3ccccc3)N1[C@@H]2c1ccccc1OCCO` yielded a composite z-score of 1.37. The same measure, in the same setting: with `[N-]=[N+]=Nc1ccccc1C[C@]1(C(=O)O)N=C(c2ccc(OCCCO)cc2)O[C@H]1c1ccccc1N=[N+]=[N-]` the figure was 0.99. The same measure, in the same setting: with `NC(=O)NCC#Cc1ccc2c(c1)[C@]1(C(=O)N2)[C@H](C(=O)N2CCN(c3ncccn3)CC2)[C@H]2C(=O)O[C@H](c3ccccc3)[C@H](c3ccccc3)N2[C@@H]1c1ccc(OCCO)cc1` the figure was 1.23; with `CN(C)C(=O)[C@@]1(Cc2ccccc2)COC(c2ccc(OCCCO)cc2)=N1`, -0.112; with `CCN(CC)c1ccc(N2CC=CC34O[C@@H]5C=CCCOC(=O)C5[C@H]3C(=O)N(CCO)[C@@H]4C2=O)cc1` (stereo partly drawn), -0.595. Still for that read-out and setting: the result for `C[C@@H]1ON(c2ccc(I)cc2)[C@H](c2ccc(OC(=O)OC(C)(C)C)cc2)[C@H]1C(=O)N1C(=O)OC[C@H]1Cc1ccccc1` reads 1.15; that for `COc1cc(CO)cc(I)c1O[C@H]1C=C(C(=O)NCCO)C[C@@H](NCC2CCCCC2)[C@@H]1O`, 0.552. As to `C=CCNC(=O)[C@@H]1[C@H]2C(=O)O[C@H](c3ccccc3)[C@H](c3ccccc3)N2[C@H](c2ccc(O)cc2)[C@@]12C(=O)Nc1ccc(C#CCC(C(=O)OC)C(=O)OC)cc12`, the composite z-score came out at 1.31.

Take `CCOC(=O)C1=C[C@@H](c2ccccc2)N(S(=O)(=O)c2ccc(C)cc2)[C@H]1c1ccccc1`: the composite z-score came out at 0.0627. As to `[N-]=[N+]=NC[C@H](Cc1ccccc1)NC(=O)c1ccccc1`, the composite z-score was -0.778. For `COc1ccc(C(O)C2C=CC3C(=O)N(c4ccccc4)C(=O)C3N2Nc2ccccc2F)cc1` (stereo not drawn), the composite z-score was determined as 0.726. Still for that read-out and setting: with `C#C[C@@H](CC)O[Si](C#CCCCC#N)(C(C)C)C(C)C` the figure was 0.294; with `CCCCCCCCCCC(O)C1C=CC2C(=O)N(C)C(=O)C2N1Nc1cc(OC)c(OC)c(OC)c1` (stereo not drawn), -0.298. For the molecule `C=C[C@H](C)[C@H](OC(=O)Nc1ccc(OC)cc1)c1ccc(OCCO)cc1`, the composite z-score was -0.562. Still for that read-out and setting: with `COCCOC(=O)N1C(=O)[C@@]2(c3cc(C#CC4(O)CCCCCC4)ccc31)[C@H](c1ccc(OCCO)cc1)N1[C@H](c3ccccc3)[C@H](c3ccccc3)OC(=O)[C@H]1[C@@H]2C(=O)Nc1nc2ccccc2s1` the figure was 1.22; with `O=c1cccc(-c2ccco2)o1`, 0.582. Consider `CN(C)C(=O)[C@@]1(Cc2ccccc2N=[N+]=[N-])N=C(c2ccc(OCCCO)cc2)O[C@H]1c1ccccc1`, for which the composite z-score was found to be 0.0896. Same read-out and setting: the result for `CC(C)[C@H]1NC(=O)[C@@]23C(=O)N[C@@H](Cc4ccccc4)C2[C@H](C)[C@@]2(C)O[C@H]2C3/C=C/CCC/C=C/CNC(=O)[C@H](Cc2ccccc2)NC1=O` (stereo partly drawn) reads 1.41; that for `C=CCC(OC(C)=O)[C@@H]1[C@@H](N(Cc2cc3ccccc3o2)C(=O)c2ccc(-c3ccccc3)cc2)c2cc(OCCCO)ccc2N1C(=O)Cc1ccc(OC)cc1` (stereo partly drawn), -0.401. In the case of `[N-]=[N+]=NCc1ccccc1[C@H]1OC(c2ccc(OCCCO)cc2)=N[C@@]1(CCS(=O)(=O)c1ccccc1)C(=O)NCc1ccccc1`, the composite z-score was 1.4.

Turning to `CC(=O)n1cc(C(O)C2C=CC3C(=O)N(c4ccccc4)C(=O)C3N2Nc2ccc(C(C)C)cc2)c2ccccc21` (stereo not drawn), the composite z-score was 0.656. `C=C(COC)C(=O)CC[C@H](OC(C)=O)c1ccc(OCCO)cc1` displayed a composite z-score of 0.159. Molecule `Cc1ccccc1C(O)C1C=CC2C(=O)NC(=O)C2N1Nc1ccc(Cl)cc1Cl` (stereo not drawn) gave a composite z-score of -0.198.
